# BAZ2B inh: inhibitors of human BAZ2B bromodomain; Q9UIF8; AlphaScreen BAZ2B-H3K14Ac peptide displacement; Potency, µM (highest dose often 114 µM), for inactives: at the top dose activity change, negative = inhibition, most hits filed as inhibitors; 4.4% of 360,000 active; AID 504333; further: on the % scale 0 is the no-effect control and ±100 the full control effect; nearly all actives have a fitted effect of over 60% in size
#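 AlphaScreen displacement of biotin-H3(5-23)K14Ac peptide (50 nM final) from BAZ2B (50 nM final) in PBS pH 7.4, 0.01% Tween-20; complex preformed 30 min RT, then compounds (top 110 uM) 30 min RT, beads 20 min dark.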
# JMJD2A Tudor inh: blocks the human JMJD2A Tudor domain. AID 504339. O75164. AlphaScreen JMJD2A-Tudor / H3K4me3 peptide binding. 4.4% of 390,000 active. Potency, µM (titrated, usually from 114 µM), for the others: at the highest dose activity change, negative = inhibition, most hits filed as inhibitors; further: on the % scale 0 is the no-effect control and ±100 the full control effect; nearly all actives have a fitted effect of over 50% in size
# HP1b chromo inh: inhibitors of HP1-beta chromodomain binding to methylated histone tails; AlphaScreen HP1-beta / biotin-H3K9me3 peptide binding; 0.56% of 390,000 active; P83916; AID 540317; Potency, µM (series often up to 114 µM), for inactives: top-dose activity change, negative = inhibition, actives largely listed as inhibitors; further: nearly all actives have a fitted effect of over 70% in size
#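 Compound inhibition of the preformed complex between 50 nM HP1-beta and 50 nM biotinylated H3K9me3 peptide was read by AlphaScreen. Buffer was PBS pH 7.4 with 0.01% Tween-20. Incubations ran 30 min at room temperature, with 10 ug/mL donor/acceptor beads.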
# L3MBTL1 inh: blocks human L3MBTL1; 0.66% of 230,000 active; AlphaScreen L3MBTL1–H3K9me1 peptide binding; Potency, µM (doses to about 57.1 µM), for the others: at the highest dose activity, negative = inhibition, most hits filed as inhibitors; AID 485360; further: on the % scale 0 is the no-effect control and ±100 the full control effect; nearly all actives have a fitted effect of over 60% in size
# Target sequence (Q9Y468 whole entry, looked up): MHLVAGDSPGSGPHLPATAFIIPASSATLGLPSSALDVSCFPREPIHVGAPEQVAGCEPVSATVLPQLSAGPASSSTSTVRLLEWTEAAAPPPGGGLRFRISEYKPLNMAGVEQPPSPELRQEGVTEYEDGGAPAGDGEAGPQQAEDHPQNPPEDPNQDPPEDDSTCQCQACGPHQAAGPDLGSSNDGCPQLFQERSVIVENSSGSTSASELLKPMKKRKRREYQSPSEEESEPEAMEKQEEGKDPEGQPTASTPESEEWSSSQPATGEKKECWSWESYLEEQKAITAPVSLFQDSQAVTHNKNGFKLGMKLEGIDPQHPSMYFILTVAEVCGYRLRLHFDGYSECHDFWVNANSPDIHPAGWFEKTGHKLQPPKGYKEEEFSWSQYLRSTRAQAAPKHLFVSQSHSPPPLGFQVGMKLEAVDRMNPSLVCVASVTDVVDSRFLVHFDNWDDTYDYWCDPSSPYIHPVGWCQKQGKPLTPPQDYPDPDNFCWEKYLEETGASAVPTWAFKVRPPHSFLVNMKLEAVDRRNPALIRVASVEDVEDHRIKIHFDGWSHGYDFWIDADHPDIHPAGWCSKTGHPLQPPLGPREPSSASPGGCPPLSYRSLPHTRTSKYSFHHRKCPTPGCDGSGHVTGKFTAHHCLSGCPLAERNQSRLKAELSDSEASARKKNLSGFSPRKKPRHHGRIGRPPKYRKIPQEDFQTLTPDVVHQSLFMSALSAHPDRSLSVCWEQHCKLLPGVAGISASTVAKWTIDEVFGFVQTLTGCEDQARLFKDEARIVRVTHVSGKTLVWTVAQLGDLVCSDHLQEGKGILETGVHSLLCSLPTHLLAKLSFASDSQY
#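 AlphaScreen proximity signal between nickel-chelate acceptor and streptavidin donor beads (final 10 ug/mL) reports binding of 50 nM L3MBTL1 to 75 nM biotin-H3 K9me1 peptide; complex incubated with compounds 30 min at room temperature; cefsulodin titration as control.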
# G9a inh: inhibitors of human histone lysine methyltransferase G9a; Potency, µM (highest dose often 102 µM), for inactives: at the highest dose activity, negative = inhibition, actives largely listed as inhibitors; G9a H3K9 monomethylation, AlphaScreen, 2 h; 8.8% of 350,000 active; Q96KQ7; AID 504332; further: on the % scale 0 is the no-effect control and ±100 the full control effect; nearly all actives have a fitted effect of over 75% in size
#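 Readings reflect AlphaScreen signal from monomethyl-H3K9 antibody detection. HMT at 20 nM; substrate b-H3K9 500 nM; cofactor SAM 20 uM; 2 h RT reaction; compounds tested as titrations in qHTS with 15 min preincubation.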
# * hit, by the source's call; ? = inconclusive; · = no result given; ! = not active in a repeat; [ ] = another dose, or the depositor's remark. In the library only some 11% were active in any assay of this set; here they are far more common. The call rests on the fitted dose curve; in most records, active means well fitted inhibition curve with a large enough effect; inconclusive means small, poorly fitted or top-dose-only effect; inactive means no such curve, though single readings can be large or run the other way. Potency means the concentration at half of the fitted maximal effect.
SMILES,BAZ2B inh,JMJD2A Tudor inh,HP1b chromo inh,L3MBTL1 inh,G9a inh
Cc1cccc(C)c1NC(=O)CN(C)C(=O)CN1C(=O)NC(C)(C)C1=O,-2.9%,-13.9%,22.3%,9.1%,-11.8%[12.7 µM]
N#CN1CCC(NS(=O)(=O)c2cccc(C(F)(F)F)c2)CC1,·,-7.5%,·,·,·
O=C(CC(=O)Nc1nc(C23CC4CC(CC(C4)C2)C3)cs1)NCCO,-20.5%,-29.1%,-14.7%,-11.8%,-6.8%[59 µM]
COc1ccc(Cc2noc(CN3CCCN(C4Cc5ccccc5C4)CC3)n2)cc1OC,?,-16.8%,33.2%,-13.4%,39.8µM*
Cc1c(N2C(=O)/C(=C3/C(=O)N(C)c4ccccc43)SC2=S)c(=O)n(-c2ccccc2)n1C,3.5%,-4.5%,25.0%,9.9%,?
CC(=O)Nc1ccc2c(CSc3nnc(-c4cccnc4)n3-c3ccc(C)cc3C)cc(=O)oc2c1,?,-24.5%,20.0%,-9.8%,8.91µM*
Cc1ccc2c(c1)C(c1ccc(F)cc1)N(C(=O)COc1ccc(Cl)cc1Cl)CC(=O)N2 (centres undefined),-14.2%,-18.1%,15.9%,·,-11.0%[59 µM]
CCc1nnc(NC(=O)CSc2nc3ccccc3s2)s1,8.9%,-6.9%,32.5%,1.4%,?
CSc1[nH]c(=O)c(C(=O)O)cc1C#N,50.1µM*,-13.1%,27.0%,·,-40.0%[12.7 µM]
c1ccc(NN=C2c3ccccc3-c3ccccc32)cc1,·,-26.9%,2.9%,·,·
Clc1ccccc1N1CCN(Cc2c[nH]c3ccccc23)CC1,·,20µM*,?,·,·
CCn1cc(C(=O)N2CCN(c3ccc(OC)cc3)CC2)c(=O)c2cc(S(=O)(=O)N3CCCCC3)ccc21,?,-29.9%,-6.8%,?,50.1µM*
CCOC(=O)Cn1nc(C)c(NC(=O)COc2ccc(Cl)cc2C)c1C,-33.7%,-10.4%,4.9%,·,0.4%[59 µM]
COC(=O)c1ccc(NC(=O)CSCC(=O)OCC(=O)c2ccc(Br)cc2)cc1,-4.2%,-7.6%[57.1 µM],55.8%,·,10µM*
O=c1c2ccccc2cnn1Cc1n[nH]c(=S)n1-c1ccccc1Cl,-29.5%,31.6µM*,39.7%,6.4%,4.47µM*
Cc1cc(NC(=O)CSCC(=O)Nc2cc(Cl)ccc2N2CCN(C)CC2)no1,-4.9%,-7.8%,23.9%,9.8%,28.0%[12.7 µM]
O=C(CSc1nnc(NC(=O)C2CC(=O)N(c3ccc(F)cc3)C2)s1)NC1CCCC1 (centres undefined),-18.7%,-15.3%,41.2%,·,25.1µM*
COc1ccc(C)cc1Nc1n[n+](-c2ccccc2)c(-c2ccc(N(C)C)cc2)s1,28.2µM*,50.1µM*,?,-0.1%,50.1µM*
COCCNCCOc1ccccc1-c1ccccc1,?,14.1µM*,?,·,10µM*
Cc1cc(C)cc(NC(=O)COc2coc(CN3CCc4ccccc43)cc2=O)c1,?,-31.0%,22.3%,-19.9%,50.1µM*
COc1ccc(NC(C)=O)cc1S(=O)(=O)N1CC=C(c2ccccc2)CC1,·,-12.4%,22.6%,-4.7%,·
CN(/N=C/c1ccc(-c2ccc([N+](=O)[O-])cc2)o1)c1ccccc1,-36.0%,25.1µM*,?,-12.2%,-5.0%
CCN(c1ccccc1)c1nc(=O)c2cccnc2s1,-13.9%,-0.7%,20.5%,3.2%,35.5µM*
O=C(Nc1ccccc1N1CCCC1)C1CCN(C(=O)c2ccc(F)cc2)CC1,7.1%,-19.2%,2.6%,2.7%,50.1µM*
CCn1c(CN2CCC(C)CC2)nc2cc(NC(=O)c3cccc([N+](=O)[O-])c3)ccc21,-8.3%,56.2µM*,44.1%,·,3.4%[59 µM]
COc1cc(CNc2ccc(N3CCCCC3)cc2)ccc1OCC(=O)NC(C)(C)C,31.6µM*,44.7µM*,?,?,14.1µM*
O=[N+]([O-])c1ccc(S(=O)(=O)CC(CN2CCOCC2)N2CCOCC2)cc1 (centres undefined),14.4%,-5.0%,29.9%,-8.9%,56.2µM*
COc1ccc(N/C=C2\CCOC2=O)cc1,-0.8%,-24.4%,6.5%,6.1%,9.5%[59 µM]
C=CCOc1ccc(CNc2nn[nH]n2)cc1OC,-29.0%,?,20.0%,·,-1.7%[59 µM]

# Bioassay records deposited in PubChem by National Center for Advancing Translational Sciences (NCATS).
